Measured values from PubChem BioAssay AID485364 (National Center for Advancing Translational Sciences (NCATS), 2010).
“And” between values parts separate entries of the source, which are not always exact repeats. Equal values may be shown once. Screen size: about 360,000 compounds; about 11,000 (3.1%) were called active. Another 4% or so got no clear call; they are omitted. Calls follow the shape of the dose curve; as a rule, active = well fitted inhibition curve with a large enough effect; inconclusive = small, poorly fitted or top-dose-only effect; inactive = no such curve, though single readings can be large or run the other way. The sample as a whole holds a higher share of actives than the screen did. Where a structure was tested more than once in an assay, its records may differ in their call.

biological target: Schistosoma mansoni thioredoxin glutathione reductase (TGR) (UniProt Q962Y6); test: qHTS Assay for the Inhibitors of Schistosoma Mansoni Peroxiredoxins; conditions: purified TGR, DTNB reduction, TNB absorbance 405 nm; series mostly up to 114 µM; activity change, negative = inhibition: at the top concentration; also: nearly all actives have a fitted effect of over 60% in size
Method in brief: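 Kinetic colorimetric format: TGR-catalysed, NADPH-driven DTNB reduction monitored via TNB absorbance. Enzyme dispensed at 20 nM; compound exposure 15 min at room temperature before reaction start.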
% is scaled to controls: 0 for no effect and ±100 for the full control effect; potency is read from the fitted curve at half-maximal effect.

| Structure (SMILES) | activity change, negative = inhibition | Potency |
| --- | --- | --- |
| COc1ccc(OC)c(CNC(=O)Cn2nc(C)c3c(C)n(-c4ccccc4)nc3c2=O)c1 | -0.771% (inactive) |  |
| CCOC(=O)c1c(C)oc2nc(C)nc(N3CCN(c4ccc(OC)cc4)CC3)c12 | 0.844% (inactive) |  |
| CCOc1ccccc1NC(=O)CSc1ncc(S(=O)(=O)c2ccc(C(C)(C)C)cc2)c(=O)[nH]1 | -1.94% (inactive) |  |
| COc1ccc(NC(=O)CSc2ccc(-c3ccco3)nn2)c(OC)c1 |  | 20 µM (active) |
| O=C(CSc1ccc(-c2ccco2)nn1)NCc1ccc2c(c1)OCO2 |  | 12.6 µM (active) |
| COc1cc(Br)cc(/C=N/c2ncn[nH]2)c1O | 5.17% (inactive) |  |
| Cc1c(Cl)cccc1NC(=O)CSc1ccc(-c2cccnc2)nn1 | 5.94% (inactive) |  |
| Cc1cc(C)c(NC(=O)CSc2nc3nccnc3c(=O)n2CCc2c[nH]c3ccccc23)c(C)c1 | -4.93% (inactive) |  |
| O=C(Nc1ccccc1)/C(=C\c1ccco1)NC(=O)c1ccco1 |  | 10 µM (active) |
| O=C(Cn1c(=O)n(Cc2cccs2)c(=O)c2cccnc21)Nc1ccc(F)cc1 | -3.83% (inactive) |  |
| COc1ccc(Cl)cc1NC(=O)CCC(=O)c1ccc(C)cc1 | 3.91% (inactive) |  |
| Cc1ccc(C)c(Oc2c(C(F)(F)F)oc3c(CN4CCN(C)CC4)c(O)ccc3c2=O)c1 | -12.3% (inactive) |  |
| COc1cccc(C(=O)NC2(C(F)(F)F)C(=O)Nc3c2c(=O)[nH]c(=O)n3-c2ccc(C)cc2)c1 (centres undefined) | 6.41% (inactive) |  |
| COc1ccc(Cl)cc1-n1c(CCC(=O)O)ccc1-c1ccc(C)cc1 |  | 39.8 µM (active) |
| CC(NC(=O)CCc1cn(Cc2ccccc2Cl)c2ccccc12)c1ccccc1 (centres undefined) | 9.78% (inactive) |  |
| O=C(CC1C(=O)N(c2ccccc2)C(=O)N1CCc1cccs1)Nc1ccc(F)cc1 (centres undefined) | -4.99% (inactive) |  |
| COC(C(=O)NCc1ccccc1C)c1ccccc1 (centres undefined) | -0.709% (inactive) |  |
| O=C(CN1CCOCC1)N/N=C/c1ccc(-c2ccc(Br)cc2)o1 | 4.92% (inactive) |  |
| CN1c2ccc(Cl)cc2-c2nc(SCC(=O)Nc3cc(F)ccc3F)ncc2S1(=O)=O | 0.619% (inactive) |  |
| COc1ccc(-c2noc(CSc3nc(C)cc(=O)[nH]3)n2)cc1OC | -0.744% (inactive) |  |
| CCOC(=O)Nc1ccc2c(c1)N(C(=O)CCCl)c1ccccc1[S@]2=O |  | 14.1 µM (active) |
| CCOc1ccccc1N(CC)C(=O)Nc1cn(C)c(=O)c2ccccc12 | -2.07% (inactive) |  |
| CCOc1ccc(OCC)c(NC(=O)CN(c2ccc(C)cc2)S(=O)(=O)c2c(C)n[nH]c2C)c1 | 10.6% (inactive) |  |
| COc1ccc(CS(=O)/C(Cl)=C(/Cl)C(=O)Nc2ccc(OC)nc2)cc1 (centres undefined) |  | 0.447 µM (active) |
| COc1cccc(CNCCSc2nnnn2C)c1OCc1ccccc1Cl | -1.07% (inactive) |  |

| Structure (SMILES) | activity change, negative = inhibition | Potency |
| --- | --- | --- |
| Cc1nc2sc3c(c2c(=O)n1NC(=O)CCl)CCCC3 |  | 39.8 µM (active) |
| COc1cc(OC)cc(C(=O)Nc2c(C(=O)Nc3ccc(F)cc3)oc3ccccc23)c1 | 4.09% (inactive) |  |
| COC(=O)C1=C(O)/C(=C/c2ccc(OCC(=O)Nc3ccccc3)cc2)N=C1C | 58.6% (inactive) |  |
| Cc1oc2ccc(O)c(CN3CCOCC3)c2c1C(=O)Nc1cccc(Cl)c1C | 1.69% (inactive) |  |
| Cc1ccc(S(=O)(=O)CC(=O)NC(C)c2ccccc2)cc1 (centres undefined) | 0% (inactive) |  |
| COc1ccccc1NC(=O)c1cc(Cl)nnc1Cl | -15.3% (inactive) |  |
| Cc1cc(OCC(=O)Nc2ncn[nH]2)c(C)c(C)c1Br | 5.33% (inactive) |  |
| Cc1occc1C(=O)NNC(=S)NCC(C)C | -10.8% (inactive) |  |
| O=C(CSc1nnc(-c2c[nH]c3ccccc23)n1-c1ccc(F)cc1)NCc1ccco1 | -24.4% (inactive) |  |
| COc1ccc(N2CCN(S(=O)(=O)CCNC(=O)C(c3ccccc3)c3ccccc3)CC2)cc1 | 0.85% (inactive) |  |
| Cc1cc(C)cc(NC(=O)CSc2nc(=O)n(CCN3CCOCC3)c3c2CCC3)c1 | 8.04% (inactive) |  |
| CCOc1ccccc1NC(=O)CN1CCCN(Cc2cccc(Cl)c2)S1(=O)=O | 5.08% (inactive) |  |
| CC(C)c1c(O)nc(SCCOc2ccc(Cl)cc2)[nH]c1=O | 0.293% (inactive) |  |
| Cc1cc(C)n2nc(C(=O)NC(C)(C)C)nc2n1 | -8.16% (inactive) |  |
| CCn1c(SCC(=O)Nc2cc(C)ccc2C)nnc1-c1cnccn1 | 8.8% (inactive) |  |
| Cc1ccc(OCC(=O)OCc2cc(=O)n3nc(C4CC4)sc3n2)cc1 | -6.56% (inactive) |  |
| Cc1cc(C)c2oc(-c3cccc(NC(=O)c4cccc(F)c4)c3C)nc2c1 | 1.22% (inactive) |  |
| COc1ccccc1CNC(=O)CS(=O)(=O)c1cccc2nsnc12 | -0.613% (inactive) |  |
| COc1ccccc1N1CCN(CC(=O)NC(=O)NCc2ccco2)CC1 | 3.23% (inactive) |  |
| COc1ccc(NC(=O)C(=O)NCc2ccco2)cc1 | 0.649% (inactive) |  |
| NS(=O)(=O)c1ccc(NC(=S)NC(=O)c2cccc(Br)c2)cc1 |  | 15.8 µM (active) |
| COc1ccc2c(Sc3ccc(C)cc3)c(C(=O)NC(C)c3ccccc3)[nH]c2c1 (centres undefined) | 5.33% (inactive) |  |
| COc1cc(NS(=O)(=O)c2ccc(NC(=S)NC(=O)c3ccccc3)cc2)nc(OC)n1 |  | 20 µM (active) |
| Fc1cc(Br)ccc1NC(=S)Nc1cccnc1 |  | 10 µM (active) |
| C/C=C(/C)C(=O)Nc1cccc(C2=NOC3(C2)C[C@@H](C(N)=O)N(C(=O)C2(C)CC2)C3)c1 (some centres undefined) | -18.8% (inactive) |  |

| Structure (SMILES) | activity change, negative = inhibition | Potency |
| --- | --- | --- |
| CCC(=O)N1CCc2cc(S(=O)(=O)NC(C(=O)NCCc3ccc(C)cc3)C(C)C)ccc21 (centres undefined) | 6.61% (inactive) |  |
| O=C(CSc1oc(-c2ccccc2)nc1S(=O)(=O)c1ccc(Br)cc1)NC1CCCCC1 | -3.74% (inactive) |  |
| O=S(=O)(c1ccc(Br)cc1)c1nc(-c2ccccc2)oc1NCc1cccnc1 | 2.3% (inactive) |  |
| Cc1oc(-c2ccccc2F)nc1CS(=O)(=O)CC(=O)NCCCN(C)C1CCCCC1 | 3.21% (inactive) |  |
| CN(C)c1nc(N(C)C)nc(N(C#N)CCCl)n1 |  | 1 µM (active) |
| Cc1ccc(CSCC(=O)N(C)CC(=O)Nc2ccc(C)cc2)cc1 | -1.39% (inactive) |  |
| Cc1ccc(C(=O)Cn2cccn2)cc1 | 2.69% (inactive) |  |
| NC(=O)c1c(NC(=O)CSc2nnc(-c3ccco3)n2N)sc2c1CCCC2 |  | 11.2 µM (active) |
| Cc1ccc(-c2nc(CS(=O)(=O)CC(=O)NCc3ccccc3Cl)c(C)o2)cc1 | -12.7% (inactive) |  |
| COc1cc(Cl)c(NC(=O)CC(C)S(=O)(=O)c2cc3c(cc2C)NC(=O)CO3)c(OC)c1 (centres undefined) | -4.41% (inactive) |  |
| CC1CCCN(c2cc3c(cc2F)c(=O)c(S(=O)(=O)c2cccc(Cl)c2)cn3Cc2ccccc2)C1 (centres undefined) | -1.38% (inactive) |  |
| O=C(Cn1c[n+](CC(=O)c2ccc([N+](=O)[O-])cc2)cn1)c1ccc([N+](=O)[O-])cc1 |  | 10 µM (active) and 44.7 µM (active) |
| CN(CC(=O)Nc1ccc(F)cc1)C(=O)c1ccc(-c2ccc(Cl)cc2)o1 | -27.9% (inactive) |  |
| CSc1ccccc1NC(=O)CCS(=O)(=O)c1nc(-c2cccs2)cc(C(F)(F)F)n1 |  | 12.6 µM (active) |
| Cc1nc2nc(SCC(=O)NCc3ccco3)nn2c(C)c1Cc1ccccc1 |  | 20 µM (active) |
| CCC1CCCCN1C(=O)Cn1c(=O)n(CCCCCC(=O)NCc2ccccc2)c(=O)c2sccc21 (centres undefined) | -7.45% (inactive) |  |
| Cc1ccc(C(=O)Cn2cc([N+](=O)[O-])nc2C)cc1 | -5.61% (inactive) |  |
| Cc1c(CNCCc2ccccc2)c(C(=O)O)c(C)n1-c1ccccc1 |  | 44.7 µM (active) |
| Cc1ccc(Cc2c(C)nc3nc(SCC(=O)NCCN4CCOCC4)nn3c2C)cc1 | -11.8% (inactive) |  |
| CNC(=O)c1c(NC(NC(=O)c2ccco2)C(=O)c2ccc(Cl)cc2)sc2c1CCCC2 (centres undefined) |  | 25.1 µM (active) |
| CCN(CC)C(CNC(=O)CSc1nnnn1-c1cccc(F)c1)c1ccco1 (centres undefined) | 0% (inactive) |  |
| COc1cccc(OCC(=O)NNC(=O)c2cnccn2)c1 | 3.38% (inactive) |  |
| COc1ccc(SC[C@H](Cc2ccccc2)N2CCN(CCc3ccccc3)CCC2=O)cc1 |  | 17.8 µM (active) |
| Cc1ccc(NC(=O)c2ccc3[nH]c(C)cc(=O)c3c2)c(C)c1 | 0.821% (inactive) |  |
| O=C(CSc1nnc(-c2cccs2)n1Cc1ccco1)c1ccc2c(c1)OCO2 | -30.2% (inactive) |  |

| Structure (SMILES) | activity change, negative = inhibition | Potency |
| --- | --- | --- |
| Cc1ccc(N2C(=O)C3C4C=CC(CC4)C3C2=O)cc1Br (centres undefined) | -3.52% (inactive) |  |
| Cc1ccc(S(=O)(=O)c2nc(-c3cccs3)oc2NCc2cccnc2)cc1 | -2.01% (inactive) |  |
| COc1cccc(NC(=O)C(=O)NCC(c2ccc3c(c2)OCO3)N2CCN(C)CC2)c1 (centres undefined) | 1.67% (inactive) |  |
| CCCCN1C(=O)c2[nH]nc(-c3ccccc3O)c2C1c1cccc(OCc2ccccc2)c1 (centres undefined) | 10.1% (inactive) |  |
| Cc1ccc(C(=O)Cc2nnc(C)s2)cc1 |  | 10 µM (active) |
| Cc1[nH]c2ccccc2c1C(c1ccccc1)c1cccs1 (centres undefined) | -3.83% (inactive) |  |
| CSCC(NS(=O)(=O)c1ccc(C)cc1)C(=O)O (centres undefined) | 1.42% (inactive) |  |
| COc1ccccc1NC(=O)c1c(Br)cnn1C | 10.4% (inactive) |  |
| Cc1ccccc1OCCSc1nc2ccc(NC(=O)c3ccco3)cc2s1 | 4.23% (inactive) |  |
| Cc1ccc2cccc(NC(=O)c3cccc4ccccc34)c2n1 | -0.566% (inactive) |  |
| CSc1ccc(CCNC(=O)c2cnn(-c3ccccc3)c2-n2cccc2)cc1 | 5.93% (inactive) |  |
| Cc1ccccc1-c1nc(CS(=O)(=O)CC(=O)NC(C)c2ccccc2)c(C)o1 (centres undefined) |  | inactive and 39.8 µM (active) |
| COc1ccc(CCNCc2c(C(=O)O)c(C)n(Cc3cccc(C)c3)c2C)cc1OC | -2.69% (inactive) |  |
| COc1ccc(Cl)cc1NC(=O)CSc1nc(=O)[nH]c2c1CCCC2 | -13.1% (inactive) |  |
| CCc1ccc2oc(-c3ccc(N)cc3)nc2c1 | 5.8% (inactive) |  |
| CCOc1ccc(CCNC(=O)c2c(C)oc3ncn(C)c(=O)c23)cc1 | 0.186% (inactive) |  |
| O=C(NCCS(=O)(=O)N1CCN(c2ccc(F)cc2)CC1)c1ccccc1Br | -2.24% (inactive) |  |
| CCOC(=O)c1cccc(NC(=O)C(Cc2ccccc2)NS(=O)(=O)c2cccc3nsnc23)c1 (centres undefined) | 3.11% (inactive) |  |
| Cn1cnc([N+](=O)[O-])c1Nc1ccccc1O | -2.08% (inactive) |  |
| Cc1nc(N2CCOCC2)c2c(C(=O)NCc3cccc(Cl)c3)c(C)oc2n1 | 4.57% (inactive) |  |
| CC(C)NS(=O)(=O)c1ccc(NC(=O)c2cccnc2)cc1 | 0% (inactive) |  |
| CCOC(=O)c1c(NC(=O)c2cc(-c3ccc(Cl)cc3)on2)sc2c1CCCC2 | -7.21% (inactive) |  |
| O=C(C1CC1)N1CCc2cc(Br)cc(S(=O)(=O)N3CCN(c4ccccc4F)CC3)c21 | 2.49% (inactive) |  |
| CCN(CCCNC(=O)c1ccc(Sc2ccc(C)cc2)c(NC(C)=O)c1)c1cccc(C)c1 | 1.43% (inactive) |  |
